This is a sample that favours compounds with a hit; in the whole collection about 11% have one here.
HPGD block: inhibitors of human 15-hydroxyprostaglandin dehydrogenase (HPGD); Potency, µM, for the others: at the highest dose activity change, negative = inhibition, hits mostly inhibitors; AID 894; hit rate 4.3% among 150,000; P15428; purified HPGD, NADH fluorescence kinetic, PGE2 substrate; note: potency is the fitted concentration of half-maximal effect
Target sequence (P15428 whole entry, looked up): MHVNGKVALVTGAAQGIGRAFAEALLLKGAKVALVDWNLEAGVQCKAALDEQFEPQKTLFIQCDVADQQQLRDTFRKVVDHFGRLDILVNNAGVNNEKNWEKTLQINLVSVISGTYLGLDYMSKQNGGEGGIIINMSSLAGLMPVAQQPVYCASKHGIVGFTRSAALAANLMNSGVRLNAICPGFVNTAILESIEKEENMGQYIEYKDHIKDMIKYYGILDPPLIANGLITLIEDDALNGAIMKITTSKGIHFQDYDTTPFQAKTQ
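20 nM HPGD preincubated 15 min at room temperature with compound in 50 mM Tris-HCl pH 8, 0.01% Tween 20. Started with 1 mM NAD+ and 30 uM prostaglandin E2; NADH fluorescence (360/450 nm) read 5 times over 30-s intervals, last minus first.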
IMPase cell inh: membrane-permeable compound that blocks inositol monophosphatase. P97697. CHO-M1 cells, IP1 accumulation, HTRF TR-FRET ratio. inhibition (IP1 accumulation), % at 46.1 µM. 120,000 tested, under 10 active. AID 901; active = well fitted curve in the direction sought with a large enough effect in the signal ratio, not every such curve was filed as active; inconclusive = small, poorly fitted or top-dose-only effect, or a change in a side signal; inactive = no such curve, though single readings can be large or run the other way; the % refers to the signal ratio;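 note: cells stimulated with carbachol in lithium chloride buffer; plate controls were DMSO basal wells for no effect and reference inhibitor wells for full effect; higher means more IMPase inhibition seen as more IP1 and lower FRET ratio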
Target sequence (P97697 whole entry, looked up): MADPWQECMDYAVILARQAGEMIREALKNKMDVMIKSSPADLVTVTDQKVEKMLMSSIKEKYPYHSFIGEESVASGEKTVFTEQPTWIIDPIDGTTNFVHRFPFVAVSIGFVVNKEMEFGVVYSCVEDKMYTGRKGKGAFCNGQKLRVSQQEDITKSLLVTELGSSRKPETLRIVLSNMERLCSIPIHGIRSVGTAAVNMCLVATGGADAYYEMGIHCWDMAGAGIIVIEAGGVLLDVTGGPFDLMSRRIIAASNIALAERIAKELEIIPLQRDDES
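Seeded CHO-M1 cells were dosed with compound at up to 46 uM, stimulated with carbachol for 30 min, then lysed in IP-One detection reagents. Higher IP1 lowers the TR-FRET signal.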
ALDH1A1 block: blocks purified human ALDH1A1 activity; P00352; Purified ALDH1A1, NADH fluorescence, propionaldehyde substrate; Potency, µM (highest dose often 75.3 µM), without a hit: at the top dose activity, negative = inhibition, hits mostly inhibitors; hit rate 7.3% among 220,000;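 note: potency is the fitted concentration of half-maximal effect; plate controls were no enzyme wells and a reference inhibitor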
IMPase Li cell: cell-permeable IMPase inhibitors with lithium potentiation; CHO-M1 cells, IP1 TR-FRET (IP-One), carbachol + lithium; Potency, µM (top dose mostly 59.4 µM), without a hit: top-dose activity, negative = IMPase inhibition, most hits filed as inhibitors; hit rate 0.35% among 210,000; AID 1457; active = well fitted inhibition curve with a large enough effect; inconclusive = small, poorly fitted or top-dose-only effect; inactive = no such curve, though single readings can be large or run the other way;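 note: IP1 builds up when IMPase is blocked and the TR-FRET signal falls; potency is the fitted concentration of half-maximal effect; plate controls were basal vehicle for no effect and high inhibitor control for full effect; nearly all actives have a fitted effect of over 50% in size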
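Readout is a homogeneous TR-FRET IP1 immunoassay (Ex 320, Em 665 and 620), where raised cytosolic IP1 lowers signal. Cells were CHO-M1 treated 30 min at 37C with test compounds plus a little lithium; AC50 values came from Hill-equation fitting.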
PNC inhibitor: perinucleolar compartment assembly inhibition; PC3M PTB-GFP, PNC prevalence imaging, 16 h; hits give low values; activity change (PNC), negative = inhibition, % at 10 µM; hit rate 3.1% among 140,000;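 active = readout at or below -70, meaning at least 70% loss of cells showing the perinucleolar compartment, a nuclear body marking cancer cells; inconclusive = readout between -30 and a set limit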;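 note: plate controls were DMSO wells for no effect and camptothecin positive control wells for full effect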
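Compounds are pinned in duplicate onto adhered PC3M cells stably expressing GFP-tagged PTB and incubated 16 h at 37 C. Cells are then fixed, nuclei stained with Hoechst, and PNC-positive cells counted.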
The depositor's hits bear a star; ? = inconclusive; · = not tested or not shown; [ ] = dose if it differs, or a comment. Unless noted, calls come from the whole dose curve; as a rule, active = well fitted inhibition curve with a large enough effect (not every such curve was filed as active); inconclusive = small, poorly fitted or top-dose-only effect, or another doubt; inactive = no such curve, though single readings can be large or run the other way. Unless noted, % is set by controls: 0 for no effect and ±100 for the full control effect.

SMILES	HPGD block	IMPase cell inh	ALDH1A1 block	IMPase Li cell	PNC inhibitor
Cc1ccc2[nH]c(=O)c(C(c3nnnn3CCc3ccccc3)N3CCOCC3)cc2c1 (configuration not stated)	-23%	-3	?	15%[38.3 µM]	-2
CC(=O)O[C@H]1CC[C@@]2(C)[C@@H](CC[C@H]3[C@H]2CC(=O)[C@@]2(C)[C@@H]3C[C@H]3CC(C)=CC(=O)[C@H]32)C1	-1%	·	?	-1%	·
Cn1c(=O)c2c(nc(SCCN3CCCCC3)n2Cc2ccc(Cl)cc2)n(C)c1=O	-2%	11	7%	18%[38.3 µM]	?
Cc1cnc(C(=O)Nc2ccccc2F)cn1	-20%	1	-4%	-9%[38.3 µM]	?
COc1ccc(C2CC(c3ccccc3)=NN2C(=O)CN2CCN(Cc3ccccc3)CC2)cc1 (configuration not stated)	·	·	-5%	14%	·
CCOC(=O)c1c(C)[nH]c(C)c1C(=O)CSc1nc2ccccc2c(=O)n1-c1ccccc1C	-8%	·	20µM*	13%	-12
O=C(O)c1cccc(Cn2c(Cl)c(/C=N/NC(=O)c3cc4ccccc4cc3O)sc2=O)c1	·	·	10µM*	·	·
COc1cc2c(cc1O)[C@@H](c1cc(O)c(O)c(OC)c1)[C@@](O)(C(=O)O)[C@@H](CO)[C@@H]2O	-4%	·	9%[13.5 µM]	-3%	·
COc1ccc(N2CCC(CNC(=O)Nc3cccc(OC)c3)C2)cc1 (configuration not stated)	-8%	15	?	39%[38.3 µM]	25
O=c1c2ccccc2nnn1CSc1nnc(-c2cccnc2)n1-c1ccccc1F	·	3	?	·	5
CSc1nsc(/C=C/Nc2ccc(F)cc2F)c1C#N	·	·	8.9µM*	-5%	·
O=C(CNS(=O)(=O)/C=C/c1ccccc1)OCC(=O)N1CCC(Cc2ccccc2)CC1	-3%	-2	?	-1%[38.3 µM]	-107*
O=C(O)CCc1ccc(S(=O)(=O)NCCc2ccccc2)cc1	·	-21	1.8µM*	·	5
N#CC1=C(Nc2ccccc2)SC=C(c2ccccc2)N=C1N1CCOCC1	-18%	9	25µM*	13%[38.3 µM]	-12
COc1ccc(-c2csc(NC(=S)NC(=O)c3ccco3)n2)cc1	·	·	7%	-2%	·
CCCn1c(C)cc(C(=O)COc2ccc(C)nc2[N+](=O)[O-])c1C	·	-4	?	·	12
Cc1cc([N+](=O)[O-])c(C)cc1-c1ccc(/C=N/NC(=O)Cn2nnnc2N)o1	·	·	15µM*	-7%	·
NC(C(=O)O)c1cccc(O)c1 (configuration not stated)	·	·	20%	-2%	·
C[C@@H](c1ccccc1)N1C(=O)[C@H]2[C@H]3[C@H](O)[C@H](O)C/C(=N/OCc4ccccc4)[C@@H]3CC[C@@H]2C1=O	·	·	6%[13.5 µM]	·	·
CCOC(=O)N1CCN(c2c(NCc3cccs3)c(=O)c2=O)CC1	28µM*	-7	?	1%[38.3 µM]	7
O=C(c1cc(C(F)(F)F)cc(C(F)(F)F)c1)N1CCC2(CC1)CN(Cc1ccccc1)C2	0%	·	-5%	10%	·
O=C(Cc1cccs1)N/N=C\c1ccc([N+](=O)[O-])s1	·	·	13µM*	-3%	·
O=C(Nc1ccccc1)c1ccc(Cc2nc3ccccc3[nH]2)cc1	-3%	·	1%	·	·
CCNC(=O)C/C(C)=N/NC(=O)C12CC3CC(CC(C3)C1)C2	-13%	5	4µM*	-30%[38.3 µM]	-7
CCOC(=O)C1CCN(c2c(NCc3ccc(C(=O)NCCC(C)C)cc3)c(=O)c2=O)CC1	3.5µM*	3	-12%	5%[38.3 µM]	54
SMILES	HPGD block	IMPase cell inh	ALDH1A1 block	IMPase Li cell	PNC inhibitor
c1ccc(CN=C2NN=C(c3ccccc3)CS2)cc1	·	·	22µM*	20%	·
O=C(O/N=C\c1ccc(N2CCOCC2)c([N+](=O)[O-])c1)c1ccccc1Cl	-15%	5	1.6µM*	-5%[38.3 µM]	81
Cn1c(CCCOc2ccc(Cl)cc2Cl)nnc1SCC(=O)Nc1ccc(F)c(Cl)c1	0%	·	5%	5%	53
COC(=O)C1(C(=O)OC)Cc2conc2[C@H]1c1ccccc1	1%	·	2%	7%	·
Cc1cc([N+](=O)[O-])cc(C)c1OCC(=O)N/N=C/c1ccc(OC(=O)c2ccccc2)cc1	-13%	·	-6%	17%	-100*
Cc1cnc(C(=O)Nc2ccccc2-n2cccc2)cn1	-11%	-5	16µM*	6%[38.3 µM]	-17
c1ccc2c(c1)nc(NC1CCCCC1)c1nncn12	-19%	-1	10µM*	9%	24
Fc1ccccc1/C=N/NC(=S)Nc1ccc(Cl)cc1Cl	-12%	·	-5%	-1%	?
CCOc1ccccc1-n1c(SCC(N)=O)nnc1-c1ccccc1	-1%	19	5%	-20%[38.3 µM]	-13
O=S(=O)(c1ccc(NC(=S)NN=C2CCCCC2)cc1)N1CCOCC1	·	·	14µM*	4%	·
CCC(=O)C(C(=O)OC)[C@H](CCc1ccccc1)NC(=O)OC (some centres not stated)	-6%	·	3%	12%	·
Nc1nnn(Cc2ccccc2)n1	-11%	-7	2%	-5%	-100*
Cn1nnnc1SCc1ccc(Cl)cc1	·	·	7%	1%	·
COc1ccc(N2C(=O)C3C4C=CC(c5ccccc5)(C3C2=O)C2C(=O)N(c3ccc(OC)cc3)C(=O)C42)cc1 (configuration not stated)	·	·	?	3%	·
COc1cc2c(cc1OC)C(c1ccc(-c3cc(Cl)ccc3Cl)o1)=NCC2	16µM*	12	?	24%[38.3 µM]	?
CC1CCCN(C(=O)CSc2nnc(-c3cccnc3)n2C2CCCCC2)C1 (configuration not stated)	?	9	-10%	4%[38.3 µM]	-14
CO[C@@H]1COC(=O)[C@H]2CCCN2C(=O)[C@@H](C)COC(=O)[C@H](COCc2ccccc2)NC(=O)C/C=C\[C@H]1C	·	·	1%[13.5 µM]	·	·
O=C1CC(Sc2nnc(-c3ccccc3O)o2)C(=O)N1c1ccccc1 (configuration not stated)	?	-20	3.5µM*	-15%[38.3 µM]	-18
CCCNCC1C(Oc2ccc(Cl)cc2)C(=O)N1c1ccccc1C (configuration not stated)	-5%	·	-5%	13%	47
Cc1ccc(N2CC(c3nnc(Cc4ccc(F)cc4)o3)CC2=O)cc1 (configuration not stated)	·	-1	·	·	·
O=C1CC(N2CCN(Cc3ccc4c(c3)OCO4)CC2)C(=O)N1c1ccccc1 (configuration not stated)	-10%	6	16µM*	63%[38.3 µM]	-8
O=C(Nc1ccc2c(c1)OCO2)c1ccc(NC2CC2)c([N+](=O)[O-])c1	-15%	2	-4%	-4%	-24
Cc1ccc(N2CCN(CCC(=O)O)CC2)cc1	-8%	·	8%[13.5 µM]	-6%	·
O=C(NC(=S)NCc1ccccc1)c1ccccc1[N+](=O)[O-]	·	·	-10%	5%	·
Cc1ccc(C(=O)c2cc([N+](=O)[O-])ccc2N2CCCCC2)cc1	-9%	·	20µM*	12%	-110*
CC1=NC(C#N)=C(C#N)NC(C)(C)C1	·	·	5%	-5%	·
Cc1cc(OCC(=O)Nc2ccc(C(=O)OC3CCCCC3)cc2)ccc1Cl	·	-3	·	·	·
O=CN(Cc1ccco1)C1(C(=O)NC2CCCCC2)CCCCC1	3%	12	14µM*	12%[38.3 µM]	5
Cc1ccnc(NS(=O)(=O)c2ccc(NS(=O)(=O)c3ccccc3)cc2)n1	-10%	-8	?	-1%	-100*
Cc1ccc(OCCC(=O)OCC(=O)Nc2cc(S(=O)(=O)N(C)C)ccc2C)cc1	·	·	4µM*	-1%	·
